KB-3-1 cytotox – kills parental KB-3-1 adenocarcinoma cells. hit rate 1.4% among 400,000. AID 1347075. KB-3-1 viability, CellTiter-Glo ATP luminescence, 72 h. Potency, µM (series often up to 46.1 µM), hits mostly cytotoxic; also: % is scaled to controls: 0 for no effect and ±100 for the full control effect; nearly all actives have a fitted effect of over 60% in size
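Cytotoxicity in the drug-sensitive parental line KB-3-1 was scored as loss of CellTiter-Glo luminescence following 72 h incubation with compound. Values come from curve fitting of normalized concentration-response data.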
KB-V1 MDR tox – kills drug-selected multidrug resistant KB-V1 cells; KB-V1 MDR cells viability, CellTiter-Glo, 72 h; Potency, µM (highest dose often 46.1 µM), hits mostly cytotoxic; hit rate 3.4% among 400,000; AID 1347076; also: % is scaled to controls: 0 for no effect and ±100 for the full control effect; nearly all actives have a fitted effect of over 60% in size
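Potencies derive from concentration-effect curves fitted to normalized luminescence (CellTiter-Glo) of KB-V1 cells treated for 72 h at 37 degrees C in phenol-red-free DMEM containing 10% FBS.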
HT1080NT lethal – kills 2HG-producing HT-1080-NT fibrosarcoma cells | HT-1080-NT fibrosarcoma viability, CellTiter-Glo ATP luminescence, 48 h | Potency, µM (highest dose often 46.1 µM), without a hit: top-dose activity, negative = less viability, usual class: cytotoxic | hit rate 1.6% among 360,000 | AID 686970;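 also: NT is the 2HG producing partner of a matched IDH1 knockdown line; 0% = DMSO-treated cells and -100% = media-only wells without cells; nearly all actives have a fitted effect of over 55% in size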
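Toxicity toward the 2HG-producing NT line was scored as %Activity, normalised to DMSO and no-cell wells, from CellTiter-Glo luminescence after 48 hours' treatment.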
MCF10A rereplic – inducers of DNA re-replication in MCF 10A breast cells | Potency, µM (top dose mostly 46.1 µM), inactives show at the highest dose activity, positive = re-replication, most hits filed as activators | MCF 10A DNA re-replication, Hoechst nuclear intensity, 48 h | hit rate 2.9% among 350,000 | AID 624296; also: % of control where 0% means no effect; nearly all actives have a fitted effect of over 50% in size
HT1080 IDH1KD tx – toxicity to HT-1080 IDH1 knockdown cells (counter line). HT-1080 IDH1 knockdown viability, ATP luminescence, 48 h. Potency, µM (series often up to 46.1 µM), for inactives: at the top dose activity, negative = toxicity, usual class: cytotoxic. hit rate 2% among 360,000;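 also: 0% = DMSO wells and -100% = cell-free medium wells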
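In this qHTS, HT-1080 cells depleted of IDH1 are exposed for 48 h at 37 °C to compound titrations. Toxicity is scored from CellTiter-Glo luminescence, with DMSO as full viability and medium alone as none.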
SW480 rereplic – inducers of DNA re-replication in SW480 colon cancer cells. SW480 DNA re-replication, Hoechst DNA content imaging, 48 h. Potency, µM (highest dose often 46.1 µM), for the others: top-dose re-replication activation, actives largely listed as activators. hit rate 1.8% among 340,000; also: % of control where 0% means no effect; nearly all actives have a fitted effect of over 55% in size
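Quantitative HTS format with DMSO vehicle controls; 48 hr drug incubation at 37 C, then 40 min Hoechst staining and scanning imager measurement at 405 nm excitation.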
* marks the source's active call; other numbers are inactive results; i = inactive; ? = inconclusive; . = no result shown; [ ] = another dose, or the depositor's remark. Shown are actives, neighbours in structure and some others; about 8% of the full set was active somewhere. Calls follow the shape of the dose curve; as a rule, active = well fitted curve in the direction sought with a large enough effect; inconclusive = small, poorly fitted or top-dose-only effect, or another doubt; inactive = no such curve, though single readings can be large; an effect the other way counts as inactive or inconclusive. Potency is read from the fitted curve at half-maximal effect.

SMILES	KB-3-1 cytotox	KB-V1 MDR tox	HT1080NT lethal	MCF10A rereplic	HT1080 IDH1KD tx	SW480 rereplic
Cc1cccc(N2CCN(S(=O)(=O)c3ccc4oc(=O)c5ncn(C)c5c4c3)CC2)c1C	i	i	.	.	.	.
COc1ccc(-n2ncc3c(N4CCN(c5cccc(C)c5)C(C)C4)ncnc32)cc1 (stereo not given)	20.6µM*	?	.	.	.	.
Cc1nc(C)c(C(=O)NCCC(c2ccccc2)c2ccccc2)o1	?	8.2µM*	-16.5%	-1.8%	-29.5%	11.7%
C#CC1(NC(=O)NC(C)C)CCCCC1	i	i	-0.8%	4.3%	-3.9%	-3.4%
CCc1ccc(CNC(=O)c2ccc(NC(=O)N3CCSc4ncccc43)cc2)cc1	i	i	.	.	.	.
COc1cc(/C=N/NC(=O)c2cccc3ccccc23)ccc1OCC(N)=O	i	i	-8.4%	0.3%	-0.7%	-6.6%
CNC(=S)N=Nc1c(O)[nH]c2ccccc12	i	?	0.8%	11.3%	-1.0%	10.8%
CCSC1=C(C#N)C2(CCCCC2)C(C#N)=C(N)N1	?	?	-17.0%	3.3%	-7.2%[9.24 µM]	-5.8%
Oc1ccc(/C=N/Nc2nc(N3CCCCCC3)nc(N3CCCCCC3)n2)c(O)c1	i	?	?	?	?	?
COCCNc1cc(C)nc2cc(-c3ccc(C)cc3)nn12	i	?	-1.8%	?	-19.3%	16.4µM*
C[C@H](CO)N1C[C@H](C)[C@H](CN(C)Cc2cncnc2)Oc2ncc(C#CC3(O)CCCC3)cc2C1=O	i	i	6.1%	.	1.5%	.
O=c1cc(N2CCN(Cc3ccccc3)CC2)[nH]c(=O)n1Cc1ccc(F)cc1	i	i	4.7%[9.24 µM]	-3.1%	-23.0%	0.9%
CSc1nc2ccccc2cc1/C=C(\C#N)c1cccc(Cl)c1	20.6µM*	?	4.61µM*	8.2µM*	4.61µM*	?
CCOc1ccc(/C=C/c2cc[n+](C)c3ccccc23)cc1OCC	?	i	.	.	.	.
CN(C)CCCNc1ncnc2oc(-c3ccccc3)c(-c3ccccc3)c12	?	i	?	?	23.1µM*	?
O=C(CN1C(=O)NC2(CCCC2)C1=O)Nc1cc(C(F)(F)F)ccc1N1CCCCC1	i	i	0.0%	22.0%	-3.8%	?
COc1ccc(-c2csc3nc(C)nc(N4CCC(C)CC4)c23)cc1OC	?	?	18.4µM*	?	?	18.9%
CC1CCN(S(=O)(=O)c2ccc3c(c2)N(CC(=O)NCc2ccccc2)C(=O)CO3)CC1	i	?	.	.	.	.
O=C(NNc1ccc(Cl)cc1)c1cccs1	i	i	4.61µM*	?	6.51µM*	29.1%
Cc1ccc(Oc2ccccc2/C=C2\SC(=O)N(C)C2=O)cc1	i	16.4µM*	-29.3%	5.3%	-17.2%	?
COc1ccccc1CNC(=O)C(=O)NCC(c1cccnc1)N1CCN(c2ccccc2)CC1 (stereo not given)	i	i	.	.	.	.
Cc1ccc(C)c(NC(=O)Nc2nnc(N(CC(C)C)CC(C)C)s2)c1	i	i	.	.	.	.
O=S(=O)(c1ccc(Br)cc1)c1nc(-c2ccccc2)oc1NCCN1CCOCC1	i	?	-5.1%	18.6%	-1.5%	18.2%
CNc1ncnc2sc(-c3ccccc3)cc12	?	9.2µM*	-21.5%	4.3%	-17.3%	1.9%

High-throughput results: PubChem BioAssay, National Center for Advancing Translational Sciences (NCATS)
